Test results published in PubChem BioAssay (NCATS).
“And” between values parts separate entries of the source, which are not always exact repeats. Equal values may be shown once. Results filed as inconclusive are left out. A call without a number means that no potency is given here. The source holds several records for some structures; these can differ, active in one and inactive in another. The source made the active and inactive calls. Calls come from the whole dose curve; as a rule, active = well fitted inhibition curve with a large enough effect; inconclusive = small, poorly fitted or top-dose-only effect; inactive = flat fitted curve, though single readings scatter. Peptide text beside a SMILES is read from it.

The molecules below were run against Glutathione peroxidase 1 (Homo sapiens) (UniProt P07203) (assay: Primary qHTS Assay for Inhibitors of Recombinant Selenoprotein Glutathione Peroxidase 1 (GPX1) (AID 1845191; note: nearly all actives have a fitted effect of over 65% in size)). Conditions: recombinant GPX1, GR-coupled NADPH fluorescence, 15 min; series mostly up to 48.8 µM.
Glutathione peroxidase 1 (Homo sapiens), sequence (P07203 whole entry, looked up): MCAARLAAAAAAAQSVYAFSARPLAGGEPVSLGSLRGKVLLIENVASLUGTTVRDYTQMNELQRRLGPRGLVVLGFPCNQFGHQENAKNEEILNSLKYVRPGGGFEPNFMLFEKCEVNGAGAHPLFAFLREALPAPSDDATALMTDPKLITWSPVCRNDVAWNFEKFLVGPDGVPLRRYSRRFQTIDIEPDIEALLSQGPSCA
Source text: Assay Provider: Elias S.J. Arner MD PhD.
Department of Medical Biochemistry and Biophysics
Karolinska Institutet, Solna, Stockholm, Sweden
Selenoprotein glutathione peroxidases (GPX), like the ubiquitously expressed GPX1 and the ferroptosis modulator GPX4, enact their antioxidant activities by reducing hydroperoxides using glutathione. […] GPX1 and GPX4 inhibitors have thus shown promise as anti-cancer agents. Existing inhibitors are often promiscuous, or modulate GPX activity only indirectly, so novel direct inhibitors identified through screening against GPX1 and GPX4 could be valuable. Here, we developed optimized glutathione reductase (GR)-coupled GPX assays for the biochemical high-throughput screen (HTS) of almost 12,000 compounds with known mechanisms of action. Initial hits were triaged using a GR counter-screen, assessed for isoform specificity using a separate GPX2 assay, and were assessed for general selenocysteine-targeting activity using a thioredoxin reductase (TXNRD1) assay. With this suite of assays, we identified novel GPX1/GPX2- and GPX4-specific inhibitors and can here present a validated pipeline for future discovery research for selenoprotein-targeting agents.
SEQUENCE No. (e.g., 1, 2, 3, etc.); […] (e.g., Cells, Incubation, Reagent, etc.); VALUE; DESCRIPTION.
1; Reagent 1; 3 uL; GPx1 enzyme or no enzyme control in 1536-well, black, solid Greiner assay plate.
2; Compound; 25 nL; Kalypsis pin tool (Wako USA) equipped with a 1536-well pin head.
3; Incubation; 30 min; room temperature.
4; Reagent 2; 1 uL; 10 nM GPX1, 1 mM GSH, 0.5 mM CHP, 0.5 mM NADPH, 100 nM GR, 0.01% BSA substrate
5; Detection; Fluorescence; ViewLux microplate reader, excitation 340 nm and emission 450 nm.
6; Incubation; 15 min; room temperature.
7; Detection; Fluorescence; ViewLux microplate reader, excitation 340 nm and emission 450 nm.
NOTES (numbers refer to Sequence numbers above)
1. 3 uL of 16.66 nM GPX1 and 0.016% BSA in assay buffer (50 mM Tris-HCl, 2 mM EDTA (pH 7.5), 150 mM NaCl) was added to columns 3-48 of 1536-well assay plates using a BioRAPTR Flying Reagent Dispenser (Let's Go Robotics (LGR), Carlsbad, CA). A no-enzyme control (0.01% BSA in TES assay buffer) was added to columns 1-2.
2. 25 nL of test compounds and DMSO controls were added to each well with a pin tool (Kalypsys).
3. The assay plates were incubated for 30 minutes at room temperature.
4. 1 uL of master mix (500 nM glutathione reductase (GR), 5 mM reduced glutathione (GSH), 2.5 mM NADPH in assay buffer) was added. 1 uL of cumene hydroperoxide (CHP) ([2.5 mM] in 50% EtOH) was then added within 5 minutes to initiate the reaction. Final concentrations were: 10 nM GPX1, 1 mM GSH, 0.5 mM CHP, 0.5 mM NADPH, 100 nM GR, 0.01% BSA.
5. Initial fluorescence readout (t=0) at 340/450 nm was measured using a ViewLux multimodal detector (PerkinElmer, Waltham, MA).
7. Endpoint fluorescence readout (t=15) at 340/450 nm was measured 15 min after room temperature incubation.
Potency is the fitted concentration of half-maximal effect.

Compound | Potency
CN(C)C(=O)[C@H](O)[C@H](Cc1ccccc1)NC(=O)c1cc2cc(Cl)ccc2[nH]1 | inactive
O=C(O)c1cccc(-c2noc(-c3ccccc3F)n2)c1 | inactive
CN1C(C(=O)Nc2ccccn2)=C(O)c2sccc2S1(=O)=O | inactive
COC(=O)[C@H](Cc1ccccc1)NC(=O)[C@@H](N)CC(=O)O (H-Asp-Phe-OMe) | inactive
O=P(O)(O)C(O)(Cn1ccnc1)P(=O)(O)O | inactive
O=C(c1ccccc1)c1ccc2n1CCC2C(=O)O (stereo not given) | inactive
CN(C)c1ccc2nc3ccc(=[N+](C)C)cc-3sc2c1 | inactive
Nc1ccc(S(N)(=O)=O)cc1 | inactive
Oc1ccc(-c2nc(-c3ccc(F)cc3)c(-c3ccncc3)[nH]2)cc1 | inactive
COc1c2occc2cc2ccc(=O)oc12 | inactive
CC(C)[C@H](N)C(=O)OCCOCn1cnc2c(=O)[nH]c(N)nc21 | inactive
COc1cc2c(cc1OC)C1CC(=O)C(CC(C)C)CN1CC2 (stereo not given) | inactive
COC(=O)C1=C(C)NC(C)=C(C(=O)OC(C)C)C1c1cccc2nonc12 (stereo not given) | inactive
CN1CCC(=C2c3ccccc3CCc3sccc32)CC1 | inactive
Clc1ccc2c(N3CCN(CCCN4CCN(c5ccnc6cc(Cl)ccc56)CC4)CC3)ccnc2c1 | inactive
CC(C)[N+]1(C)[C@@H]2CC[C@H]1CC(OC(=O)C(CO)c1ccccc1)C2 (stereo not given in full) | inactive
Cc1ccc(C)c(OCCCC(C)(C)C(=O)O)c1 | inactive
O=C1NC(=O)C(c2ccccc2[N+](=O)[O-])=C1Nc1ccc(O)c(Cl)c1 | inactive
O=c1oc2cc(O)ccc2s1 | inactive
CN(C)CCCC1(c2ccc(F)cc2)OCc2cc(C#N)ccc21 (stereo not given) | inactive

Compound | Potency
O=C(OC1C[C@H]2CC[C@@H](C1)[N+]21CCCC1)C(O)(c1ccccc1)c1ccccc1 (stereo not given in full) | inactive
CC1=C(C)C(=O)C(C(CCCCCC(=O)O)c2ccccc2)=C(C)C1=O (stereo not given) | inactive
O=C(O)c1cccnc1Nc1cccc(C(F)(F)F)c1 | inactive
COc1ccc(C2(C#N)CCC(C(=O)O)CC2)cc1OC1CCCC1 (stereo not given) | inactive
CC(C)c1ccc2c(c1)c(SC(C)(C)C)c(CC(C)(C)C(=O)O)n2Cc1ccc(Cl)cc1 | inactive
CCCCN(CCCC)CCC(O)c1cc2c(Cl)cc(Cl)cc2c2cc(C(F)(F)F)ccc12 (stereo not given) | inactive
COc1cc2c(N3CCN(C(=O)Nc4ccc(OC(C)C)cc4)CC3)ncnc2cc1OCCCN1CCCCC1 | inactive
CCOC(=O)c1c(C)n(C)c2ccc(O)cc12 | inactive
O=C(CCc1ccc(O)cc1)c1c(O)cc(O)cc1O | inactive
O=C(NCC1CCCCN1)c1cc(OCC(F)(F)F)ccc1OCC(F)(F)F (stereo not given) | inactive
NS(=O)(=O)c1cc(C(=O)O)c(NCc2ccco2)cc1Cl | inactive
Cc1nc(-c2ccc(OCC(C)C)c(C#N)c2)sc1C(=O)O | inactive
N[C@@H](Cc1cc(I)c(Oc2cc(I)c(O)c(I)c2)c(I)c1)C(=O)O | inactive
Nc1cc(C(Cl)=C(Cl)Cl)c(S(N)(=O)=O)cc1S(N)(=O)=O | inactive
Clc1ccc(C(Cn2ccnc2)OCc2ccsc2Cl)c(Cl)c1 (stereo not given) | inactive
CC1(C)NC(=O)N(c2ccc([N+](=O)[O-])c(C(F)(F)F)c2)C1=O | inactive
Cc1cccc(C)c1OCC(=O)N[C@@H](Cc1ccccc1)[C@@H](O)C[C@H](Cc1ccccc1)NC(=O)[C@H](C(C)C)N1CCCNC1=O | inactive
COC1=C(OC)C(=O)C(CCCCCCCCCCO)=C(C)C1=O | inactive and 7.28 µM (active)
CC(=O)O[C@H]1C(=O)[C@@]2(C)C([C@H](OC(=O)c3ccccc3)[C@]3(O)C[C@H](OC(=O)[C@H](O)[C@@H](NC(=O)c4ccccc4)c4ccccc4)C(C)=C1C3(C)C)[C@]1(OC(C)=O)CO[C@@H]1C[C@@H]2O (stereo not given in full) | inactive
Nc1nc(OCc2ccccc2)c2[nH]cnc2n1 | inactive
